Experiment [1] can be described thus: yeast TOR pathway RPL19A-GFP modulators, primary screen, cell-based, S. cerevisiae, multiplex flow cytometry (AID 1862; in the data active = percent of DMSO control GFP below about 86%;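 also: lower values mimic rapamycin by blocking the RPL19A rise seen in DMSO cells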). As to conditions: S. cerevisiae RPL19A-GFP strain, flow cytometry fluorescence, 3 h; at 10 µM; stronger effect = lower value.
Experiment [2] in a line: modulators of MEP2-GFP levels in yeast, primary screen, S. cerevisiae, multiplex flow cytometry (AID 1867;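 active = GFP response, as percent of the DMSO control, above the screen-wide mean plus 3 SD, about 139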;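 also: median GFP channel fluorescence of barcode-gated MEP2-GFP cells measured by flow cytometry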). As to conditions: S. cerevisiae MEP2-GFP strain, 3 h, at 10 µM, stronger effect = higher value, 100% means same as DMSO wells. In general terms: Flow cytometry measures light scatter and fluorescence of single cells or particles in a stream.
Experiment [3] can be described thus: modulators of CIT2-GFP expression in yeast, primary screen, S. cerevisiae, GFP fusion, multiplex flow cytometry (AID 1870;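 active = percent response above a set limit, the screen-wide mean plus 3 SD, cut at about 130% in these data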;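 also: barcoded CIT2-GFP strain pooled with four other GFP strains with rapamycin as positive control; median GFP fluorescence per well over plate mean of DMSO wells so 100% = DMSO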). The note with it: 3 h, at 10 µM, stronger effect = higher value.
Experiment [4] in a line: modulators of LAP4-GFP expression in yeast, primary screen, S. cerevisiae, multiplex flow cytometry (AID 1873). The note with it: 3 h, at 10 µM, stronger effect = higher value.
Experiment [5] in a line: modulators of AGP1-GFP expression in yeast TOR pathway, primary screen, cell-based, multiplex flow cytometry, S. cerevisiae (AID 1887;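 active = GFP signal above the screen-wide mean plus 3 SD, that is over about 124.5% of the solvent control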;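 also: AGP1-GFP fusion strain of S. cerevisiae within a five-strain barcoded multiplex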). As to conditions: 3 h, at 10 µM, stronger effect = higher value.
Experiment [6] can be described thus: inhibitors of CD8+ T cell-vesicle binding, pilot screen, LFA-1/ICAM-1 modulator project, MLPCN validation set, flow cytometry (AID 2523;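 active = response below a set limit, under 55% cells CD8-positive and vesicle-bound, and CD8 cells' 90th-percentile brightness under 279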;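 as to vesicle binding response: mean PE anti-B7-1 fluorescence of CD8+ cells relative to row control; 100% = QL9-loaded vesicles with DMSO vehicle in the same plate row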). As to conditions: 2C mouse CD8+ T cells, at 7 µM, stronger effect = lower value; double positive events: measured here: CD8+/vesicle+ event percentage.
Experiment [7] deals with Integrin beta-1 (Homo sapiens) + Integrin alpha-4 (Homo sapiens) (UniProt P13612+P05556). The experiment is described as follows: inhibition of HUTS-21 binding to VLA-4, pilot screen, VLA-4 allosteric modulator project, U937 cells, HUTS-21 mAb, flow cytometry, validation set (AID 2674;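 active = inhibition above 50%, about 3 SD of the validation set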;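 also: antibody binding induced by the VLA-4 ligand LDV present at three times its Kd; 0% = LDV ligand with antibody and no compound and 100% = antibody without LDV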). As to conditions: HUTS-21 LIBS mAb binding, at 6.7 µM, stronger effect = higher value, binding induced by LDV ligand.
Integrin beta-1 (Homo sapiens) + Integrin alpha-4 (Homo sapiens), sequence (P05556 whole entry, looked up): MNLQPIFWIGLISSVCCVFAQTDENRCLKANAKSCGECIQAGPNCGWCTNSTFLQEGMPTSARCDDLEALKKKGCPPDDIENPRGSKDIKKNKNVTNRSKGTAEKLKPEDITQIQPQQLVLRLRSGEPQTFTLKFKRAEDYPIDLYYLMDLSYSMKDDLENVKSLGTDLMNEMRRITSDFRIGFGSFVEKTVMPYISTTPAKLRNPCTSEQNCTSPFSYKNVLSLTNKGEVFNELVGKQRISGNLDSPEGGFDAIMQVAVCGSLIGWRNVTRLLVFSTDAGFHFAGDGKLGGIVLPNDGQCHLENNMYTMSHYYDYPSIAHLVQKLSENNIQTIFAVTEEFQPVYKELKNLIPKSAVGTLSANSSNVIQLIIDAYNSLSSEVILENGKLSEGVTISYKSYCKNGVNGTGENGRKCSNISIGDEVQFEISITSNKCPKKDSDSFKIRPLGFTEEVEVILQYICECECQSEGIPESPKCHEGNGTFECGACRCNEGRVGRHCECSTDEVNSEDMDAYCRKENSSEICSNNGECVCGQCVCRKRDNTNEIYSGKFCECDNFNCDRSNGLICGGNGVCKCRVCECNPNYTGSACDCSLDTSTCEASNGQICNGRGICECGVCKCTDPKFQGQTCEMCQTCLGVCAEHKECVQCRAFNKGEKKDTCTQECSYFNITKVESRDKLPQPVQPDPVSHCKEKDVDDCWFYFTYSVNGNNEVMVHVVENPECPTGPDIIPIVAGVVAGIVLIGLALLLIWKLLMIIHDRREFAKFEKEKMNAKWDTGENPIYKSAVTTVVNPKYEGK
Integrin beta-1 (Homo sapiens) + Integrin alpha-4 (Homo sapiens), sequence (P13612 whole entry, looked up): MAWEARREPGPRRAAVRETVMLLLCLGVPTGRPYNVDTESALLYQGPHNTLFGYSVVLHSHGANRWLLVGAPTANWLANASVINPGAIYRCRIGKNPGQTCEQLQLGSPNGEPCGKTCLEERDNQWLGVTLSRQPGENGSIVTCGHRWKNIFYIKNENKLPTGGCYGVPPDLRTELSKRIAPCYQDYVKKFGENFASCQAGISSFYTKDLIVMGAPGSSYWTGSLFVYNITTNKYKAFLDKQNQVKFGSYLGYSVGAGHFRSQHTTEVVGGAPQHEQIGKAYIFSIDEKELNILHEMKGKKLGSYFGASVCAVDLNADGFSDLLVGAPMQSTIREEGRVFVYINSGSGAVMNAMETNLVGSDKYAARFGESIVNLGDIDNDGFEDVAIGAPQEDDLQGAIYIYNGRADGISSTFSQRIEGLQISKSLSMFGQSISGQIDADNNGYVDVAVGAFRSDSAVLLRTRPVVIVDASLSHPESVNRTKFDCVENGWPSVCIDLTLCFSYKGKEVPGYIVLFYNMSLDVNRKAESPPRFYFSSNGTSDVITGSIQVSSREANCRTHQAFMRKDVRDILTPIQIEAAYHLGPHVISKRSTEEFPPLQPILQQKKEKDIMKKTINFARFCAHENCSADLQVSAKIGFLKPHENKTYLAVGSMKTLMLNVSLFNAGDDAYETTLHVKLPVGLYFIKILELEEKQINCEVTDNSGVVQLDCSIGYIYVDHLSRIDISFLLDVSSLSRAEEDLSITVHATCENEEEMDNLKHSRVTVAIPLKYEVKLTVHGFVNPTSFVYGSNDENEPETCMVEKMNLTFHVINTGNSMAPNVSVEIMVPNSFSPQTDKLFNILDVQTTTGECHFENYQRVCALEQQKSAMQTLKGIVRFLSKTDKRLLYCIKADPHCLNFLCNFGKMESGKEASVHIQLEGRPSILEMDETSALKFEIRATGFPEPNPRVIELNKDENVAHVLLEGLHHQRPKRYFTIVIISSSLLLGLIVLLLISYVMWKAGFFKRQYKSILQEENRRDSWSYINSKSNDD

Experiment [8] is described as follows: superoxide lowering in aged yeast cells, pilot screen, validation compound set (AID 2706;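 active = superoxide response below 65% of plate, a cut near 3 SD across the whole screen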;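 also: yeast exposed to compound for one week at 30 degrees C before staining; 100% = mean of all compound wells on the same plate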). As to conditions: S. cerevisiae aging, superoxide DHE fluorescence; at 10 µM; stronger effect = lower value.
Experiment [9] has as its target Beta-adrenergic receptor kinase 1 (Homo sapiens) (UniProt P25098). The experiment is described as follows: GRK2 binders displacing RNA aptamer, biochemical, validation, human GRK2, bead flow cytometry (AID 488806;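 active = aptamer binding inhibition above 30%, about 3 SD of noise from non-fluorescent compounds; inactive = inhibition at or below 30%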). The note with it: bead-bound GRK2, FAM-aptamer displacement, at 10 µM, stronger effect = higher value.
Experiment [10] has as its target Beta-2 adrenergic receptor (Homo sapiens) (UniProt P07550). The experiment is described as follows: beta2AR agonists driving receptor internalization, pilot screen, cell-based, FAP fluorogen, flow cytometry, validation set (AID 504459;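 active = percent response above 42, roughly 3 SD of non-fluorescent test compounds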;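 also: agonist-driven loss of surface beta2AR via internalization measured by FAP dye flow cytometry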). As to conditions: Am2.2-beta2AR cells, FAP surface receptor flow cytometry; at 10 µM; stronger effect = higher value.
Experiment [11] has as its target AP-2 complex subunit beta (Homo sapiens) (UniProt P63010). The experiment is described as follows: inhibitors of arrestin peptide binding to AP2, pilot screen, biochemical, validation set, GST-AP2 beads, flow cytometry (AID 504541;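 active = inhibition above 54%, about 3 SD of non-fluorescent compounds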;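 also: AP2 carries R879A mutation and is captured from E. coli lysate; bead-bound FITC arrestin peptide fluorescence measuring arrestin peptide binding to AP2; 0% = DMSO wells and 100% = excess unlabeled arrestin peptide control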). The note with it: FITC arrestin peptide, at 10 µM, stronger effect = higher value, AP2 beta2 appendage fragment, R879A mutant.
Experiment [12] can be described thus: yeast V-ATPase proton transport modulators, S. cerevisiae, pHLuorin, HTS validation (AID 504600; in the data active = response above about 15%;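 also: plate controls were DMSO for no effect and reference compound for full effect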). The note with it: S. cerevisiae pHLuorin cytosolic pH, at 10 µM, stronger effect = higher value.
The subject of experiment [13] is anti-desmoglein-3 scFv antibody binding to human DSG3. The experiment is described as follows: inhibitors of anti-DSG3 scFv binding to DSG3, pilot screen, biochemical, validation compound set, bead-based, flow cytometry (AID 588368;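 active = binding below the plate cutoff, the plate median minus 3 SD, with a reading above zero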;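 also: signal is the median channel fluorescence of bead-bound GFP antibody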). As to conditions: Protein G beads, DSG3-Fc, scFv-GFP binding, at 10 µM, stronger effect = lower value.
A short description of experiment [14]: inhibitors of fungal efflux pumps CDR1, CDR2, MDR1, pilot screen, validation compound set, multiplex, phenotypic (AID 588506;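 active = efflux inhibition above 0.42, the validation set average plus 4 SD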;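 also: Nile Red retained in cells so higher fluorescence means more efflux inhibition; 0 = negative control wells and 1 = enniatin B 25 µM full block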). The note with it: S. cerevisiae pump-expressing triplex, Nile Red efflux flow cytometry; at 10 µM; stronger effect = higher value; the pumps come from Candida albicans.
Experiment [15] deals with ATP-binding cassette sub-family B member 6 (Homo sapiens) (UniProt Q9NP58). The experiment is described as follows: ABCB6 transporter inhibitors, pilot screen, K562-ABCB6 cells, flow cytometry, validation set (AID 588550;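 active = inhibition above the screen-wide mean plus 3 SD, about 51%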;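 also: 0% = DMSO wells and 100% = benzethonium chloride 70 µM positive control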). As to conditions: K562-ABCB6 porphyrin accumulation, 1 h, at 10 µM, stronger effect = higher value.
ATP-binding cassette sub-family B member 6 (Homo sapiens), sequence (Q9NP58 whole entry, looked up): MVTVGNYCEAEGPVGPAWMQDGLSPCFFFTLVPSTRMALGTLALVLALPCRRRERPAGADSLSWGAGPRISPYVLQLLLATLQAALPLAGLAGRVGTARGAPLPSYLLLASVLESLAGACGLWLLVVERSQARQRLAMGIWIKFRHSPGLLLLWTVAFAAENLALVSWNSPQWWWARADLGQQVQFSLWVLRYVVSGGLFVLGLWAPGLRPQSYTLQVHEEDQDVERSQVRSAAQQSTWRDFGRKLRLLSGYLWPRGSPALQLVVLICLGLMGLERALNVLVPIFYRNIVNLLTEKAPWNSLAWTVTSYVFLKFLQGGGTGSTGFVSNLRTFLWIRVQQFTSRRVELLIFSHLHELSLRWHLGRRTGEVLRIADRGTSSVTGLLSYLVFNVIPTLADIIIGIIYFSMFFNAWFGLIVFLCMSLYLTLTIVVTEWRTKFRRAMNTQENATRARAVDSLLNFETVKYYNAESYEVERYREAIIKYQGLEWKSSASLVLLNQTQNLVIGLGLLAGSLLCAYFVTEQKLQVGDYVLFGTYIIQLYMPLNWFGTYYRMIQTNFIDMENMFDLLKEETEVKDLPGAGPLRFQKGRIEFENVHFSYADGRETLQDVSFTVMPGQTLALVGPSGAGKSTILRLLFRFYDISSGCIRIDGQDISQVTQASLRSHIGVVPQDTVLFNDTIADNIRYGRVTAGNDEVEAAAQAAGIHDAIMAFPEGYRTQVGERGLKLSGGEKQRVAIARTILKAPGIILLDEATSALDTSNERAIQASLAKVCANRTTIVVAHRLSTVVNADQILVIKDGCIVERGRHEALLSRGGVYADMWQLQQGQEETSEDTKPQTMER
Experiment [16] is described as follows: promoters of myeloid differentiation in arrested cells, primary screen, cell-based, GFP/MAC1 double positive, flow cytometry, validation set (AID 588685;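 active = differentiation response of at least 50%, scaled between solvent and reference control, from cells with both markers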;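 also: compound exposure lasts four days before antibody staining and flow analysis; 0% = DMSO wells and 100% = 5 µM fulvestrant positive control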). The note with it: ER-HoxA9 marrow cells, stronger effect = higher value, normalized: vehicle 0, fulvestrant 100.

The values below come from PubChem BioAssay.

Results filed as inconclusive are left out. Activity calls are given as the source filed them.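 The calls were made as follows, unless noted: active = GFP signal, as percent of the solvent control, above the screen mean plus 3 SD, about 149; inconclusive = no reading because the compound's own fluorescence upset strain identification; inactive = the rest.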

AP-2 complex subunit beta (Homo sapiens), sequence (P63010 whole entry, looked up, the tested form may be a part, one chain of several): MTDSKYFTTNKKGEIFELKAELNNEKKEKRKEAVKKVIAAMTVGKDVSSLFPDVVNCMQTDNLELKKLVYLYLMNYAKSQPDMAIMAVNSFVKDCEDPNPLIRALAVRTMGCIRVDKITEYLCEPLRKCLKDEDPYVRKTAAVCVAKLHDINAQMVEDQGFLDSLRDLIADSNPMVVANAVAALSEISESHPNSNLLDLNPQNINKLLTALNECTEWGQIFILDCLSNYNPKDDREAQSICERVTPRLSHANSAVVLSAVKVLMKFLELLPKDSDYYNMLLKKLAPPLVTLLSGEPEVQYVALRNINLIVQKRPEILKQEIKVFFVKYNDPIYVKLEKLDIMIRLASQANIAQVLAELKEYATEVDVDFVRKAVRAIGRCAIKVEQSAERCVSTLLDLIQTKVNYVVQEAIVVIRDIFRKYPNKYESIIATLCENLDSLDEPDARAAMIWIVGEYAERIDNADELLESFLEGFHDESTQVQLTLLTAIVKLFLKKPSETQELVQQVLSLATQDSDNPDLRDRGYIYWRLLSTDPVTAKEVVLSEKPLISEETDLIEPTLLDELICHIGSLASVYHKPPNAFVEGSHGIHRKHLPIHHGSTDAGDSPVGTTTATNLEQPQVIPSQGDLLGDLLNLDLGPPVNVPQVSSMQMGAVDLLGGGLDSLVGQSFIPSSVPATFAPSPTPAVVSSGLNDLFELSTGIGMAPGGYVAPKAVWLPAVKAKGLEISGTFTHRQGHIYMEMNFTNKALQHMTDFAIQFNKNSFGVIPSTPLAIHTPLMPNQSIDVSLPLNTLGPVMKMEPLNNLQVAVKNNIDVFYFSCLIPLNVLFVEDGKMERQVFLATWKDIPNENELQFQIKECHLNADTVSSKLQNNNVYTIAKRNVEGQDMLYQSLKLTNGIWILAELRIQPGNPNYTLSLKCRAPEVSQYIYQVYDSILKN
Beta-2 adrenergic receptor (Homo sapiens), sequence (P07550 whole entry, looked up): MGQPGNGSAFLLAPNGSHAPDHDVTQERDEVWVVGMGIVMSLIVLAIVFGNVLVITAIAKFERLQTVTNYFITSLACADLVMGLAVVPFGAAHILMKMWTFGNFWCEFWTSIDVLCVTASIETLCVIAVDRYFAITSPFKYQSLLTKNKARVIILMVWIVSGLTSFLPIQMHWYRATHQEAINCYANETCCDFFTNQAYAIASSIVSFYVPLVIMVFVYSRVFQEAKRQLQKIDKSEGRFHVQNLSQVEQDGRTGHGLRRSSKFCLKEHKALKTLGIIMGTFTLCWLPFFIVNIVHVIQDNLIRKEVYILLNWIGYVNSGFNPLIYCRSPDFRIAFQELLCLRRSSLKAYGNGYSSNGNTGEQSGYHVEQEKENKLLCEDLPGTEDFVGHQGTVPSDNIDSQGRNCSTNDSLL
Beta-adrenergic receptor kinase 1 (Homo sapiens), sequence (P25098 whole entry, looked up): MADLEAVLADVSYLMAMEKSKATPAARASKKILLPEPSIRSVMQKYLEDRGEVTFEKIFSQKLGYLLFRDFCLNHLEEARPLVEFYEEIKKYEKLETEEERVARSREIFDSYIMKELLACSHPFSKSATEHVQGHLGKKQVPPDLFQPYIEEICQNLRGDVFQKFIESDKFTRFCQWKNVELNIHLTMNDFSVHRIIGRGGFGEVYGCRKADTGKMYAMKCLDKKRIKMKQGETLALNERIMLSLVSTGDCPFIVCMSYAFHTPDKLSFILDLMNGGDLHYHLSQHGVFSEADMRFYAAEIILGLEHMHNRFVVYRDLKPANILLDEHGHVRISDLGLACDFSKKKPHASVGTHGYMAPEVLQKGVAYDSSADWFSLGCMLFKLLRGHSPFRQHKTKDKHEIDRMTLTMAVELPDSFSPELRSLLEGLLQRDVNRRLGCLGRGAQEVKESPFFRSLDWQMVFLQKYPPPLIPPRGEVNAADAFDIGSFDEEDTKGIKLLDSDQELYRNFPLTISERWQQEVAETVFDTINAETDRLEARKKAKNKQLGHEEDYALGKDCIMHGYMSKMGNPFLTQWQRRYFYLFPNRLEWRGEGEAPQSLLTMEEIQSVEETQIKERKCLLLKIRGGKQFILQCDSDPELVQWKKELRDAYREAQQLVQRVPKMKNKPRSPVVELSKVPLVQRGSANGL

With `NC(=O)[C@@H]1[C@@H]2C(=O)N(c3ccc(F)cc3)C(=O)[C@@H]2[C@H]2C=Cc3ccccc3N21`, the percent of DMSO control GFP in experiment [1] is 104% (inactive). In addition, the GFP response vs DMSO in experiment [2] is 105% (inactive); in experiment [4] it was 100% (inactive). In addition, the percent response of DMSO control in [3] is 112% (inactive). Moreover, the GFP response, % of DMSO in [5] was 102% (inactive). Also, the double positive events in [6] amounted to 63%. Moreover, the vesicle binding response in [6] is 126% (inactive). The inhibition was -80.5% (inactive) in experiment [7], -25.9% (inactive) in [11] and -37% (inactive) in [15]. Further, the superoxide response (% of plate) in experiment [8] is 103% (inactive). Besides, the aptamer binding inhibition in experiment [9] is 6% (inactive). In addition, the response in [10] was 4.67% (inactive); in experiment [12], -0.45% (inactive). In experiment [13], the binding (% of control) was 104% (inactive). In experiment [14], the efflux inhibition (fraction of control) is -0.12 (inactive). Besides, the differentiation response in experiment [16] was 3.45% (inactive).
As for `C[C@]12CC[C@@H]3c4ccc(O)cc4CC[C@H]3[C@@H]1CC[C@@H]2O`, the percent of DMSO control GFP in experiment [1] was 98.8% (inactive). For the same compound, the GFP response vs DMSO in [2] is 105% (inactive); in experiment [4] it was 132% (inactive). In experiment [3], the percent response of DMSO control was 98.2% (inactive). In addition, the GFP response, % of DMSO in [5] was 98.6% (inactive). Besides, the double positive events in experiment [6] came out at 63%. The vesicle binding response in experiment [6] was 186% (inactive). For the same compound, the inhibition was 5.41% (inactive) in [7], 21.6% (inactive) in [11] and 4% (inactive) in [15]. Further, in experiment [8], the superoxide response (% of plate) was 97.8% (inactive). Besides, the aptamer binding inhibition in [9] is 1% (inactive). Moreover, the response in experiment [10] was -1.92% (inactive); in [12] it was 2.25% (inactive). In addition, the binding (% of control) in [13] is 103% (inactive). For the same compound, the efflux inhibition (fraction of control) in experiment [14] was 0.68 (active). Moreover, the differentiation response in experiment [16] was 9.54% (inactive).
In the case of `CCOC(=O)C(=Cc1ccccc1OC)C(=O)OCC`, the percent of DMSO control GFP in experiment [1] is 95% (inactive). Moreover, the GFP response vs DMSO in experiment [2] is 108% (inactive); in [4] it was 132% (inactive). The percent response of DMSO control in experiment [3] was 91% (inactive). Also, the GFP response, % of DMSO in experiment [5] was 92.9% (inactive). For the same compound, in experiment [6], the double positive events is 55.3%. For the same compound, the vesicle binding response in experiment [6] is 189% (inactive). Further, the inhibition is -18.2% (inactive) in [7], 0.13% (inactive) in experiment [11] and 4% (inactive) in experiment [15]. In experiment [8], the superoxide response (% of plate) was 102% (inactive). Further, in [9], the aptamer binding inhibition was -2% (inactive). The response is -11.8% (inactive) in experiment [10] and 0.91% (inactive) in experiment [12]. Also, the binding (% of control) in experiment [13] is 98.9% (inactive). In addition, in experiment [14], the efflux inhibition (fraction of control) is -0.03 (inactive). Also, the differentiation response in experiment [16] was -12% (inactive).
Take `c1ccc(CNc2ncnc3nc[nH]c23)cc1`: the percent of DMSO control GFP in [1] was 103% (inactive). Further, the GFP response vs DMSO was 104% (inactive) in [2] and 90.1% (inactive) in experiment [4]. Also, in [3], the percent response of DMSO control was 90.8% (inactive). Further, the GFP response, % of DMSO in [5] was 97.8% (inactive). In [6], this compound gave a double positive events of 63.6%. Further, the vesicle binding response in experiment [6] is 581% (inactive). The inhibition is 9.92% (inactive) in [7], -1.71% (inactive) in [11] and 3% (inactive) in [15]. The superoxide response (% of plate) in experiment [8] is 93.5% (inactive). Further, the aptamer binding inhibition in experiment [9] was 6% (inactive). Besides, the response in [10] is 1.86% (inactive); in experiment [12] it was -1.37% (inactive). Further, the binding (% of control) in experiment [13] is 94.8% (inactive). In addition, in experiment [14], the efflux inhibition (fraction of control) is 0.11 (inactive). Besides, in experiment [16], the differentiation response was 7.09% (inactive).

What is called inhibition is the change of the read-out against control, counted positive when it falls.
